Experimental data reported in PubChem BioAssay (NCI).
About 83,000 compounds went through this panel and 20% of them were active in at least one assay; those are over-represented in the sample as a whole.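 Values shown are percent growth following 48 h exposure of cells in 96-well plates to a single concentration of compound; below 10 was considered active.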 Calls of active or inactive are those of the source.

Key:
Test in all cases: NCI-60 one-dose screen, 48 h (100 = growth as untreated, 0 = no growth, -100 = all killed)
Conditions in all cases: 10 µM unless noted
[1] = tested on: T-47D breast
[2] = tested on: BT-549 breast
[3] = tested on: MDA-MB-435 melanoma
[4] = tested on: SW-620 colon
[5] = tested on: MCF7 breast
[6] = tested on: HCT-116 colon
[7] = tested on: HCC-2998 colon
[8] = tested on: KM12 colon

Measured: growth

CN(C)c1cnccn1
inactive: [1] 75.9% | [2] 73% | [3] 100% | [4] 88.7% | [5] 87.3% | [6] 97.3% | [7] 112% | [8] 103%

Cc1c(C(=O)O)nnn1-c1nccs1
inactive: [1] 90.4% | [2] 96.4% | [3] 96.2% | [4] 94% | [5] 99.6% | [6] 89.5% | [7] 113% | [8] 98.8%

N#Cc1c(NC(=O)c2ccc(Br)cc2)sc2c1CCCC2
active: [3] -22.8%
inactive: [1] 47.2% | [2] 52.2% | [4] 19.2% | [5] 13.1% | [6] 22.3% | [7] 68.6% | [8] 25.3%

O=C(Nc1ccccc1)c1sc(-c2cccc(C(F)(F)F)c2)cc1O
inactive: [1] 59.3% | [2] 70.8% | [3] 77.9% | [4] 76.1% | [5] 74.7% | [6] 67.9% | [7] 98.2% | [8] 92.3%

CNC(=O)c1c(NC(=O)c2ccc(C(C)(C)C)cc2)sc2c1CCC(=O)C2
inactive: [7] 23.3%
active: [1] -23.5% | [2] 1.12% | [3] -9.83% | [4] -62.3% | [5] 8.99% | [6] 0.171% | [8] -7.97%

O=c1ccn(C2OC(F)(CO)C(O)C2F)c(=O)[nH]1 (stereo unspecified)
inactive: [1] 81.2% | [2] 101% | [3] 103% | [4] 104% | [5] 91.6% | [6] 104% | [7] 99.1% | [8] 104%

CCn1c(Sc2nnc(NC(=O)CCN3CCCC3)s2)nc2c1c(=O)n(C)c(=O)n2C
inactive: [1] 102% | [2] 110% | [3] 107% | [4] 105% | [5] 105% | [6] 105% | [7] 114% | [8] 109%

COc1ccc(/C=C2\COc3ccc(O)c(O)c3C2=O)c(OC)c1
inactive: [1] 48% | [2] 57.8% | [3] 21% | [4] 64% | [5] 31.2% | [6] 59.4% | [7] 104% | [8] 45%

C=C1C(=O)O[C@H]2[C@H]1CC/C(C(=O)NCCCCCCCCNC(=O)/C1=C/CC[C@@]3(C)O[C@H]3[C@H]3OC(=O)C(=C)[C@@H]3CC1)=C\CC[C@@]1(C)O[C@@H]21
inactive: [1] 28.4% | [2] 51% | [3] 86.8% | [4] 14.2% | [5] 37.9% | [6] 29.7% | [7] 97.2% | [8] 93.1%

CCNCCNc1cc(-c2ccc(C(=O)OC)cc2)c(C#N)c2nc3ccccc3n12
inactive: [1] 18.6% | [2] 68.2% | [3] 73.2% | [5] 53.8% | [7] 49% | [8] 50.8%
active: [4] 2.26% | [6] -19.5%

CC(=O)c1sc(-c2ccccc2)cc1N
inactive: [1] 83% | [2] 101% | [3] 94.1% | [4] 96.5% | [5] 97.7% | [6] 98.8% | [7] 99.4% | [8] 104%

CNC(=O)c1cc(Oc2ccc3nc(NC(=O)Nc4cc(C(F)(F)F)cc(C(F)(F)F)c4)sc3c2)ccn1
active: [1] -39.6% | [2] -46.9% | [3] -13.6% | [4] -36.1% | [5] 0.0531% | [6] -56.1% | [7] 5.71% | [8] -14.7%

COc1cc(C(=O)Nc2cc(O)c(CC=C(C)C)c(O)c2)cc2c1O[C@]1(C)CC[C@@H](O)C(C)(C)[C@H]1C2
active: [1] 3.79% | [4] 7.03% | [5] 6.62% | [7] 7.4%
inactive: [2] 29.6% | [3] 24.9% | [6] 13.2% | [8] 18.2%

CCCCCCNC(=O)c1cc(NCc2cc(O)ccc2O)ccc1O
inactive: [1] 21.3% | [2] 22.4% | [3] 71.5% | [4] 76.8% | [5] 54.9% | [6] 75% | [7] 105% | [8] 69.1%

COc1ccccc1NC(=O)Nc1ccc(-c2nc3ccccc3o2)cc1
inactive: [1] 68.1% | [2] 92.3% | [3] 104% | [4] 111% | [5] 99% | [6] 93.7% | [7] 106% | [8] 105%

CCCCCCCCn1cc(C2=C(c3coc4ccc(OC)cc34)C(=O)NC2=O)c2ccccc21
inactive: [1] 115% | [2] 87.4% | [3] 102% | [4] 99.1% | [5] 91.8% | [6] 104% | [7] 104% | [8] 104%

CCOC(=O)c1c2c(c(C)n1C)-c1nn(Cc3ccc(OC)cc3)cc1CC2
inactive: [1] 64.4% | [2] 271% | [3] 100% | [4] 96.9% | [5] 99.3% | [6] 84.4% | [7] 109% | [8] 92.4%

CCOc1cc(N)ccc1C(=O)NCCCN(CC)CC
inactive: [1] 101% | [2] 98.8% | [3] 106% | [4] 101% | [5] 96.4% | [6] 98% | [7] 95.9% | [8] 106%

C[C@@H]1C(=O)N(C[C@@H](Cc2ccccc2)NC(=O)OCc2ccccc2)[C@]1(Cc1ccccc1)C(=O)OCc1ccccc1
inactive: [1] 22.3% | [2] 61.3% | [3] 48.3% | [4] 40.9% | [5] 27% | [6] 34.4% | [7] 72.8% | [8] 26%

O=[N+]([O-])c1ccc2[nH]cc(-c3c4ccsc4cc4[nH]c5ccc([N+](=O)[O-])cc5c34)c2c1
inactive: [2] 24.7% | [4] 25%
active: [1] 7.11% | [3] -27.6% | [5] 9.14% | [6] 2.78% | [7] 7.3% | [8] 3.79%

COC(=O)[C@]12CC[C@@H](C)[C@H](C)[C@@H]1C1=CC[C@@H]3[C@@]4(C)C(C=O)=C[C@@](C)(CO)C4=CC[C@@]3(C)[C@]1(C)CC2
active: [6] 6.65%
inactive: [1] 20.8% | [2] 27.7% | [3] 39.6% | [4] 27.9% | [5] 18.1% | [7] 16.1% | [8] 21.6%

O=C(Nc1ccccc1Cl)OCCN1CCOCC1
inactive: [1] 101% | [2] 72.2% | [3] 107% | [4] 104% | [5] 105% | [6] 73.8% | [7] 99.6% | [8] 102%

Clc1ccc2[nH]c3c(NCCCN4CCOCC4)ncnc3c2c1
inactive: [1] 72.2% | [2] 77.9% | [3] 92.8% | [4] 57.2% | [5] 74.6% | [6] 36.3% | [7] 87.4% | [8] 86.5%

C/C(=N\NC(N)=S)c1nc2ccc(Cl)cc2[nH]1
active: [5] 8.53%
inactive: [1] 40.5% | [2] 74.9% | [3] 54.6% | [4] 41.4% | [6] 35.6% | [7] 55.8% | [8] 32.1%

O=S(=O)(NCCNc1cc(-c2c(-c3cccc(O)c3)nc3sccn23)ccn1)c1ccc(Br)cc1
inactive: [1] 23.8% | [2] 55.2% | [3] 26.1% | [4] 76.8% | [5] 37.4% | [6] 47.9% | [7] 95.3% | [8] 51.3%

COc1ccc2cc(-c3ccc(C(=O)NN)c(C)n3)ccc2c1
inactive: [1] 79.5% | [2] 88.9% | [3] 99.9% | [4] 107% | [5] 90.4% | [6] 93.7% | [7] 99.6% | [8] 103%

CN(C)S(=O)(=O)n1cnc([C@@H]2[C@@H]3C(=O)OC[C@@H]3C[C@]23N=CN(Cc2ccccc2)C3=O)c1
inactive: [1] 102% | [2] 116% | [3] 108% | [4] 97.3% | [5] 100% | [6] 100% | [7] 98.6% | [8] 104%

CCNCCNc1cc(-c2ccc(C(F)(F)F)cc2)c(C#N)c2nc3cc(Cl)c(Cl)cc3n12
active: [1] -53.2% | [2] -2.28% | [3] -92.6% | [4] -81.8% | [5] -70.6% | [6] -88.3% | [7] -88.9% | [8] -77.7%

N=C(N)c1ccc(-c2ccc(-c3ccc(Cl)cc3Cl)o2)cc1
active: [3] -63.6% | [4] -67.3% | [5] -73.7% | [6] -68.8% | [7] -93.2% | [8] -77.7%
inactive: [1] 57.6% | [2] 94.7%

O=C1CSC(c2ccccc2Cl)N1c1nnc(Cn2cnnc2)o1 (stereo unspecified)
active: [3] -45.1% | [5] -8.09%
inactive: [1] 33.3% | [2] 60.6% | [4] 39.4% | [6] 13.3% | [7] 35.8% | [8] 50.9%

O=C1Nc2ccc(Cl)cc2/C1=N/N=C/c1c[nH]c2ccccc12
inactive: [1] 73.4% | [2] 93.5% | [3] 87% | [4] 79.2% | [5] 71.1% | [6] 75.6% | [7] 101% | [8] 68.1%

N=C(N)c1ccc(-c2ccc(-c3ccc(Cl)cc3Cl)o2)nc1
active: [3] -92.1% | [4] -68.7% | [5] -54.6% | [6] -75.5% | [7] -34.3% | [8] -35.5%
inactive: [1] 59.2% | [2] 94.7%
